Reference: PubChem BioAssay
“And” between values parts separate entries of the source, which are not always exact repeats. Identical values can stand only once. Inconclusive results are not listed. The source made the active and inactive calls.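 Rule for the calls, unless noted: active = thallium flux through the channel raised or lowered by more than 3 SD from vehicle-only wells, actives on both sides; inactive = the rest.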

How the values were obtained:
[1] = reducers of polyQ inclusions in PC12 cells, cell-based, NGF-treated PC12, GFPQ80 (AID 1614); settings: PC12 NGF-treated GFP-polyQ80 inclusion reduction;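 note: lower means fewer inclusions and 0 means no inclusions at all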
F380Y = test: modulators of BK channel variants, profiling panel, selectivity assay, cell-based, U2OS BacMam, thallium flux, beta subunits (AID 1259406); settings: at 30 µM;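 note: initial slope of Thallos dye fluorescence rise after thallium is added; log ratio against the mean of 0.3% DMSO vehicle wells on the same plate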
F380Y/beta1 = test: as above; settings: at 30 µM
F380Y/beta2Delta = test: as above; settings: at 30 µM
F380Y/beta4 = test: as above; settings: at 30 µM
[2] = target: Calcium-activated potassium channel subunit alpha-1 (Homo sapiens) + Leucine-rich repeat-containing protein 26 (Homo sapiens) (UniProt Q12791+Q2I0M4); test: as above; settings: F380Y/Slo1WT/gamma1, at 30 µM
R275C = test: as above; settings: at 30 µM
R275C/beta1 = test: as above; settings: at 30 µM
R275C/beta2Delta = test: as above; settings: at 30 µM
R275C/beta4 = test: as above; settings: at 30 µM
R275C/Slo1WT/beta2 = test: as above; settings: at 30 µM
[3] = growth inhibition of DIPG glioma cells, dose response, cell-based, JHH-DIPG-1, MIPE4.0, CellTiter-Glo, qHTS (AID 1347062; cut-off not given, nearly all actives have AC50 up to about 27 µM;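 for AC50: cells exposed to compound for two days before readout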); settings: JHH-DIPG-1 viability, CellTiter-Glo ATP luminescence
[4] = SU-DIPG-VI glioma cell viability, MIPE4.0 library, CellTiter-Glo luminescence, qHTS (AID 1347066; cut-off not given, nearly all actives have AC50 up to about 30 µM;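 note: cells exposed to compound for 48 hours before readout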); settings: CellTiter-Glo ATP luminescence
[5] = LFS_MB_1R medulloblastoma cell growth inhibition, synergistic combos for chromothripsis tumors, cisplatin or BGB combos (AID 1671452; in the data active = inhibition above about 80%;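 note: cells exposed for 96 hours before readout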); settings: LFS_MB_1R medulloblastoma cells, stronger effect = higher value
[6] = CRL2098 osteosarcoma cell growth inhibition, synergistic combos for chromothripsis tumors, BGB or cisplatin IC20 combos (AID 1671454; in the data active = inhibition above about 80%;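 note: cells exposed for 96 h before readout; 0% = vehicle DMSO and 100% = killing by high DMSO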); settings: CRL2098 osteosarcoma cells, drug combinations, stronger effect = higher value
[7] = HD-MB03 medulloblastoma cell growth inhibition, synergistic combos for chromothripsis tumors, BGB or cisplatin IC20 combos (AID 1671455; in the data active = inhibition above about 83%;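 note: 0% = vehicle DMSO and 100% = high DMSO as cytotoxic control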); settings: HD-MB03 medulloblastoma cells, stronger effect = higher value
[8] = UWB1.289 ovarian carcinoma cell growth inhibition, synergistic combos for chromothripsis tumors, BGB or cisplatin combos (AID 1671456; in the data active = inhibition above about 80%;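 note: cells exposed to compound for four days; 0% = vehicle DMSO and 100% = killing by high DMSO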); settings: UWB1.289 ovarian carcinoma cells, stronger effect = higher value
[9] = growth inhibition of CRL1545 osteosarcoma cells, cell-based, cisplatin and BGB IC20 combos (AID 1671464; in the data active = inhibition above about 80%;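 note: cells exposed to compound for 96 hours before readout; 0% = vehicle DMSO and 100% = high DMSO killing control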); settings: stronger effect = higher value
[10] = liver-stage malaria parasite growth inhibition, primary screen, cell-based, HepG2, luciferase luminescence, HepG2 viability (AID 624349; in the data active = parasite load remaining mostly below about 12%, no sharp cut-off; inactive = mostly above about 10%;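 note: 100% = mean of DMSO negative control wells on the same plate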); settings: P. berghei liver stage in HepG2, luciferase luminescence, concentration not given here; parasite load remaining: stronger effect = lower value; viability: measured here: HepG2 viability without parasites
[11] = growth inhibition of DIPG glioma cells, dose response, cell-based, SU-DIPG-IV, MIPE4.0, CellTiter-Glo, qHTS (AID 1347063; cut-off not given, nearly all actives have AC50 up to about 30 µM;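 note: compound exposure lasted 48 hours before the viability readout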); settings: SU-DIPG-IV viability, CellTiter-Glo ATP luminescence

Chain of Calcium-activated potassium channel subunit alpha-1 (Homo sapiens) + Leucine-rich repeat-containing protein 26 (Homo sapiens) (Q2I0M4 whole entry, looked up, one chain of several): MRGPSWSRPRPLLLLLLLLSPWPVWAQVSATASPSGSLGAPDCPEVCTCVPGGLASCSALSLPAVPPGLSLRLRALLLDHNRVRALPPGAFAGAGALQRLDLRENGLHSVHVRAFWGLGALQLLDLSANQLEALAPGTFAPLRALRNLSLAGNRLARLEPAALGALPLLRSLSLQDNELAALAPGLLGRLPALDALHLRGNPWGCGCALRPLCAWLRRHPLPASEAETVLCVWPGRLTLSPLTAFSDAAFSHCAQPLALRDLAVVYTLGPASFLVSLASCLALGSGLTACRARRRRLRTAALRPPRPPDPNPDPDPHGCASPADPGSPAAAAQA

CC12CCC(CC1)C(C)(C)O2
2: inclusion score [1]

COc1cc(Cc2cnc(N)nc2N)cc(OC)c1OC
2: inclusion score [1]
inactive: log fold change Tl+ flux (F380Y) 0.00407 | log fold change Tl+ flux (F380Y/beta1) 0.057 | log fold change Tl+ flux (F380Y/beta2Delta) -0.0235 | log fold change Tl+ flux (F380Y/beta4) 0.0143 | log fold change Tl+ flux [2] -0.00393 | log fold change Tl+ flux (R275C) 0.00151 | log fold change Tl+ flux (R275C/beta1) -0.051 | log fold change Tl+ flux (R275C/beta2Delta) -0.0321 | log fold change Tl+ flux (R275C/beta4) 0.00256 | log fold change Tl+ flux (R275C/Slo1WT/beta2) 0.00876

CCn1cc(C(=O)O)c(=O)c2ccc(C)nc21
-3.65% and -15.7%: inhibition ([8]; measured here: inhibition with BGB combination, at 0.05 µM)
-30.2% and 15.7%: inhibition ([5]; measured here: combination with cisplatin, at 0.5 µM)
-17.6% and 10%: inhibition ([9]; single agent, at 0.05 µM)
2.7% and -23.8%: inhibition ([6]; measured here: combination with cisplatin at IC20, at 0.5 µM)
-12.1% and -5.6%: inhibition ([9]; measured here: with BGB IC20 combination, at 0.5 µM)
-21.7% and -0.433%: inhibition ([5]; measured here: combination with BGB IC40, at 0.05 µM)
inactive: outcome [3] | outcome [4] | inhibition ([5]; at 0.5 µM) -19% and -13.7% | inhibition ([6]; at 0.5 µM) -8.42% and -27% | inhibition ([7]; at 0.5 µM) -1.5% and -3.12% | inhibition ([8]; at 0.5 µM) 13.8% and -1.94% | inhibition ([9]; at 0.5 µM) -14.9% and -26.1% | log fold change Tl+ flux (F380Y) 0.0464 | log fold change Tl+ flux (F380Y/beta1) 0.00258 | log fold change Tl+ flux (F380Y/beta2Delta) 0.0152 | log fold change Tl+ flux (F380Y/beta4) 0.0252 | log fold change Tl+ flux [2] 0.0259 | log fold change Tl+ flux (R275C) -0.0165 | log fold change Tl+ flux (R275C/beta1) 0.0366 | log fold change Tl+ flux (R275C/beta2Delta) 0.000751 | log fold change Tl+ flux (R275C/beta4) 0.0726 | log fold change Tl+ flux (R275C/Slo1WT/beta2) -0.00423
-1.32% and 14.5%: inhibition ([5]; measured here: combination with cisplatin, at 5 µM)
-13.8% and -3.06%: inhibition ([6]; measured here: combination with BGB at IC20, at 0.5 µM)
-1.78% and 8.77%: inhibition ([7]; measured here: combo with cisplatin at IC20, at 0.5 µM)
2: inclusion score [1]
-16.3% and -36.4%: inhibition ([9]; measured here: with cisplatin IC20 combination, at 0.5 µM)
-0.571% and -10.6%: inhibition ([7]; measured here: combo with BGB at IC20, at 0.5 µM)
2.92% and -1.74%: inhibition ([8]; measured here: inhibition with cisplatin combination, at 0.05 µM)
0.11% and -3.86%: inhibition ([9]; single agent, at 5 µM)

CN1C(=O)CC[C@H]1c1cccnc1
2: inclusion score [1]
inactive: log fold change Tl+ flux (F380Y) -0.00809 | log fold change Tl+ flux (F380Y/beta2Delta) 0.00811 | log fold change Tl+ flux [2] 0.0267 | log fold change Tl+ flux (R275C) -0.00497 | log fold change Tl+ flux (R275C/beta1) -0.0358 | log fold change Tl+ flux (R275C/beta2Delta) -0.0502

Oc1ccc(O)cc1
inactive: parasite load remaining [10] 24.8% and -0.995%
92.7% and 79.1%: viability [10]

COc1c2occc2cc2ccc(=O)oc12
2: inclusion score [1]
inactive: outcome [3] | outcome [11] | outcome [4] | log fold change Tl+ flux (F380Y) -0.0152 | log fold change Tl+ flux (F380Y/beta1) 0.0099 | log fold change Tl+ flux (F380Y/beta2Delta) -0.0131 | log fold change Tl+ flux (F380Y/beta4) 0.0241 | log fold change Tl+ flux [2] 0.011 | log fold change Tl+ flux (R275C) 0.0168 | log fold change Tl+ flux (R275C/beta1) -0.00904 | log fold change Tl+ flux (R275C/beta2Delta) 0.0233 | log fold change Tl+ flux (R275C/beta4) 0.0801 | log fold change Tl+ flux (R275C/Slo1WT/beta2) 0.00849

CN(C)C(=O)C(CCN1CCC(O)(c2ccc(Cl)cc2)CC1)(c1ccccc1)c1ccccc1
active: AC50 [3] 20.9 µM | log fold change Tl+ flux (F380Y) 0.113 | log fold change Tl+ flux (F380Y/beta1) 0.203 | log fold change Tl+ flux (F380Y/beta2Delta) 0.103 | log fold change Tl+ flux (F380Y/beta4) 0.119 | log fold change Tl+ flux (R275C) -0.645 | log fold change Tl+ flux (R275C/beta2Delta) -0.504
inactive: outcome [11] | log fold change Tl+ flux [2] -0.0267 | log fold change Tl+ flux (R275C/beta1) 0.0279 | log fold change Tl+ flux (R275C/beta4) -0.104 | log fold change Tl+ flux (R275C/Slo1WT/beta2) 0.0159

CNCCCN1c2ccccc2CCc2ccccc21
active: log fold change Tl+ flux (F380Y) 0.121 | log fold change Tl+ flux (F380Y/beta2Delta) 0.152 | log fold change Tl+ flux (F380Y/beta4) 0.144 | log fold change Tl+ flux [2] 0.148 | log fold change Tl+ flux (R275C/beta1) 0.17 | log fold change Tl+ flux (R275C/beta2Delta) 0.152
inactive: log fold change Tl+ flux (F380Y/beta1) 0.022 | log fold change Tl+ flux (R275C) 0.0168 | log fold change Tl+ flux (R275C/beta4) 0.123 | log fold change Tl+ flux (R275C/Slo1WT/beta2) -0.0879

CN1[C@@H]2CC(OC(=O)[C@H](CO)c3ccccc3)C[C@H]1[C@@H]1O[C@@H]12 (stereo not given in full)
inactive: parasite load remaining [10] 98.9% and 107% and 26.7%
102% and 73.5% and 68.5%: viability [10]
